Reference: the supplement of paper PMC6555819

Test system: PPARg:RXRa IVT, anti-PPARg (NR concentration 270 nM, RXRa partner concentration 90 nM)
Test: PBM binding z-score (relative to random genomic background probes); higher = stronger binding; sequences stand for … in GC…GCGATTGACAGCGTAGAATGAAGG
Summary of the method: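 Binding z-scores take random background probes as their reference. They come from custom Agilent 4×180K protein-binding microarrays incubated 1 h with ligand-free nuclear receptor dimers, with antibodies against each partner (one per run) detecting binding. Scanned fluorescence was regression-normalized.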

Sequence | PBM binding z-score
CGTACAGGGTCAGCTAGGCCAGAGTAGGGACGGC | 2.64
ACCGAAAGGTCGAGGTGAGTATAGAGAAAGGGAA | 2.17
AATATTAGTTGACTTAGGGCAACCGATACGACGC | 0.435
ACTAGCAGGCCAAGGGTCACTCCAGATTAGTCCG | 3.57
ATCTCTAGGTAACAAAGTTCAGTGAATGCCGAAC | 3.03
TCTAGCAGGCCAGAGGGTCACTTAAGAGGTACGG | 0.688
TCTTGTAGATCATTAGAGGTTAAGAAAGTGCGCT | 1.01
GCTAGTAGTTGAAAGGGCAACCGAATGATTCTCG | 1.26
GCTCGGAGGACAAGGGCAGAGCTTTGTCCGTAGA | -0.527
AGAATGAGGTTAAGATCATGGAAACAGAATACAT | 2.7
AGTAGCAGGCCAAGTTTGGGTCACTCAAACAAAG | 1.17
TCGAGTAGGTTACCAATGGGGCATTAAGCTTTCT | 2.74
CCAACTAGGTCACGAAAGGTCAAAGTCGAATGAC | 8.54
AGAATGAGGTTACCAAAGATCAGGGAAACGCTTG | 3.38
ATCGAAAGGACGTGAGGTGAGTATACAGAAAGGC | 0.152
TCTAGTTGGACACGGAGGTCACACACGACGGGTA | 2.33
CTACCAAGGTGAACAAGGTCATTGATTACTATTC | 4.07
CGAACTAGGTCATTGACAGGACAGTGAGTAGTAA | 8.32
TCTTGTAGATCAACAGGAGGTTATGAAAGATCGA | 0.582
ACTTACGGGTCATCGAGGTTATAGCACGCGTATA | 4.16

Sequence | PBM binding z-score
GCTATCAGTTGAAAGGGCAACCGAATGATTCTCG | 0.3
CGAACGAGGGCATGAGTTGATAGCGAATGCCGAT | 2.24
TAGCCTAGGTCATGCGGGCCAGAATAGTGTCGGC | 2.9
GCTAGTTGGTCAGTAAAAGGTCACAAACCGGTCG | 2.83
CCTAGTTGGTCAAGGGCACACACGCTATAGGTAC | 1.69
ACAGACGGGTGAGTGAAGGTAACTCAGCTGGACG | 0.467
CCTATTAGTTGACCATAAGGGCAACCTAAGCTCG | 0.836
GGAACGAGGGCAAGTTGATACCAGAGTTTGATGG | 3.07
CCTTACAGGTCACTCCAGGTTATAGCATCGGAGT | 4.23
TTACCAAGGTGAAGGTTGTTGATCCCTCTGTAGA | 2.94
TCAGATAGGTAAACAGGTGAAAGTCCGTAAGTTA | 2.15
AGAATGAGGTTGAGATCAGGGAAACAGAATACAT | -0.0669
TCTCGGAGGACACGAAGGTCACAGCTTTCCAGAG | 2.4
TCTCGGAGGACACGAAGGTCAGATCTTTCCAGAG | 0.717
AGAACGAGGGCACGCGGAGTTGATAGCAGAGTAG | 4.01
CCTCAGAGGACAGAAGGTCAGAGCTGTCCGCTTT | 0.424
TCTCGGAGGACACGAAGGTTAGAGCTTTCCAGAG | 0.171
CGTTCAAGGTCAGAGAGGTCAGTGAATGCCGAGT | 4.41
CTTGCTAGGTCATGGTCAGCTAATCTACAGTATG | 4.72
CCTTACGGGTCTCGAGGTTATAGCACGACGAGCG | 0.298
